Laboratory results from the supplement of paper PMC6805474.

Tests used:
[1] = test system: Schistosoma mansoni schistosomula (LE); assay: XTT viability relative to DMSO control; higher = more viable (less active); settings: 72 h; 10 µM
Procedure: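 XTT/PMS was then added for a further 24 h (72 h total) and A450 was read. % viability = (sample - heat-killed control)/(DMSO control - heat-killed control) x 100, from duplicate wells in two independent experiments.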

[2] = test system: Schistosoma mansoni schistosomula (NMRI); assay: phenotypic severity score (0-4); higher = more antischistosomal effect, active = 2 or more; settings: 10 µM
[3] = test system: Schistosoma mansoni schistosomula (Liberian); assay: drug effect (1 - score/DMSO control score) (fraction); higher = more antischistosomal effect, active = 0.5 or more; extreme values may be limits of the assay; settings: 10 µM
How it was run: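 A plate was valid only if its 0.1% DMSO wells averaged a score of at least 2. Those wells ran beside duplicate wells in which 50 Liberian-strain Schistosoma mansoni schistosomula each, transformed mechanically from cercariae and pre-incubated at least 12 h, met 10 µM compound in Medium 199 with 5% FCS at 37 °C, 5% CO2. Scoring was visual at 10× at 24, 48 and 72 h, from 3 (normal) to 0 (dead) in quarter-point steps. Drug effect was derived from the mean test-well score against the mean DMSO-well score, with negatives set to zero.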
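Wherever phenotypic severity score (0-4) is given: visual microscopic scoring of shape, motility and density changes versus 0.5% DMSO solvent controls, one point per descriptor, degeneracy or death scored 4, mean of duplicate wells.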

| SMILES | XTT viability [1] [%] | phenotypic severity score ([2]; 24 h) | phenotypic severity score ([2]; 48 h) | phenotypic severity score ([2]; 72 h) | drug effect ([3]; 24 h) | drug effect ([3]; 48 h) | drug effect ([3]; 72 h) |
| --- | --- | --- | --- | --- | --- | --- | --- |
| O=C(c1ccc(F)cc1)N(CCNc1ccccc1)c1ccccc1 | 126 | 1 (inactive) | 0 (inactive) | 1 (inactive) | 0.135 (inactive) | 0.167 (inactive) | 0.25 (inactive) |
| COc1ccc2nccc(NC(=O)C3CCN(CCc4ccc(Cl)cc4)CC3)c2n1 | 77.2 | 0 (inactive) | 0 (inactive) | 0 (inactive) | 0.05 (inactive) | 0.0556 (inactive) | 0.111 (inactive) |
| NCCN(C(=O)c1ccc(Cl)cc1Cl)c1ccc(OCc2ccc(Cl)cc2)cc1 | 22.7 | 0 (inactive) | 0 (inactive) | 0 (inactive) | 0.4 (inactive) | 0.333 (inactive) | 0.312 (inactive) |
| Cc1ccc2oc(-c3cc(NC(=O)Cc4ccccc4)ccc3Cl)nc2c1 | 109 | 1 (inactive) | 0 (inactive) | 0 (inactive) | 0.227 (inactive) | 0.25 (inactive) | 0.236 (inactive) |
| COc1ccc(CN2CCOc3ccc(C(C)(O)CN(C)C)cc3C2)cc1C (configuration not stated) | 120 | 0 (inactive) | 0 (inactive) | 1 (inactive) | 0.1 (inactive) | 0.0556 (inactive) | < 0 (inactive) |
| O=C(NCc1ccoc1)N1CCN(Cc2ccc3c(c2)OCO3)CC1 | 76.2 | 0 (inactive) | 0 (inactive) | 0 (inactive) | 0.136 (inactive) | 0.2 (inactive) | 0.182 (inactive) |
| COc1ccc(-c2nc(-c3cccc(NC(=O)Cc4ccc(F)cc4)c3)no2)cc1OC | 137 | 0 (inactive) | 0 (inactive) | 1 (inactive) | 0.182 (inactive) | 0.2 (inactive) | 0.182 (inactive) |
| Cc1cccc(NC(=O)c2cc(S(=O)(=O)N(C)c3ccc(F)cc3)ccc2Cl)n1 | 81 | 0 (inactive) | 0 (inactive) | 0 (inactive) | 0.05 (inactive) | 0.135 (inactive) | 0.222 (inactive) |
| CC1(C)Cc2c(c(N3CCOCC3)nc3snc(Br)c23)CO1 | 71.5 | 0 (inactive) | 0 (inactive) | 0 (inactive) | 0.0455 (inactive) | 0.1 (inactive) | 0.105 (inactive) |
| CC(=O)NC[C@@H]1CN(c2ccc(N3CCOCC3)c(F)c2)C(=O)O1 | 94.2 | 0 (inactive) | 0 (inactive) | 0 (inactive) | 0.227 (inactive) | 0.2 (inactive) | 0.182 (inactive) |
| O=C(NCCc1ccn(-c2ccccc2)n1)C1CCCCC1 | 74.1 | 0 (inactive) | 0 (inactive) | 0 (inactive) | 0.136 (inactive) | < 0 (inactive) | 0.0526 (inactive) |
| COC(=O)c1ccc(F)cc1NS(=O)(=O)c1cccc(-c2cnn(Cc3ccccc3)c2)c1 | 89.1 | 1 (inactive) | 1 (inactive) | 1 (inactive) | 0.409 (inactive) | 0.45 (inactive) | 0.455 (inactive) |
| CNC(=O)C1Cc2ccccc2N1C(=O)Cc1ccc(F)cc1 (configuration not stated) | 84.2 | 0 (inactive) | 0 (inactive) | 0 (inactive) | 0.227 (inactive) | 0.2 (inactive) | 0.236 (inactive) |
| O=C(N[C@H](Cc1ccccc1)C(=O)Nc1ccccc1N1CCOCC1)c1cccs1 | 129 | 0 (inactive) | 0 (inactive) | 0 (inactive) | 0.2 (inactive) | 0.167 (inactive) | 0.188 (inactive) |
| CC(C)C(Oc1cccc2ccccc12)C(=O)O (configuration not stated) | 108 | 0 (inactive) | 0 (inactive) | 0 (inactive) | < 0 (inactive) | < 0 (inactive) | 0.0556 (inactive) |
| CNC(=O)CNc1nc(-c2ccccn2)nc2scc(-c3ccccc3)c12 | 90 | 0 (inactive) | 0 (inactive) | 0 (inactive) | 0.105 (inactive) | 0.111 (inactive) | 0.125 (inactive) |
| Cc1nnc(NCc2cccc(Cl)c2)c2ccccc12 | 102 | 0 (inactive) | 0 (inactive) | 0 (inactive) | < 0 (inactive) | 0.25 (inactive) | 0.127 (inactive) |
| OC[C@H]1O[C@@H](n2c3ccc(Cl)cc3c3c(-c4cc5ccccc5o4)ncnc32)C(O)[C@H]1O (some centres not stated) | 93.9 | 0 (inactive) | 0 (inactive) | 0 (inactive) | 0.158 (inactive) | 0.111 (inactive) | < 0 (inactive) |
| c1ccc2c(c1)CN(CC1CC1)CC1(CCN(Cc3c[nH]c4cnccc34)CC1)O2 | 58 | 0 (inactive) | 0 (inactive) | 0 (inactive) | < 0 (inactive) | 0.1 (inactive) | 0.211 (inactive) |
| CC(C)(CN)c1nc(-c2ccc(Cl)c(O)c2)c(-c2ccnc(N)n2)[nH]1 | 156 | 0 (inactive) | 0 (inactive) | 0 (inactive) | 0.15 (inactive) | 0.167 (inactive) | 0.312 (inactive) |
| CCC(C)NC(=O)c1ccc(NC(=O)C2(c3ccccc3)CCCC2)cc1 (configuration not stated) | 90.6 | 0 (inactive) | 0 (inactive) | 0 (inactive) | 0.05 (inactive) | 0.027 (inactive) | 0.0303 (inactive) |

| SMILES | XTT viability [1] [%] | phenotypic severity score ([2]; 24 h) | phenotypic severity score ([2]; 48 h) | phenotypic severity score ([2]; 72 h) | drug effect ([3]; 24 h) | drug effect ([3]; 48 h) | drug effect ([3]; 72 h) |
| --- | --- | --- | --- | --- | --- | --- | --- |
| COc1ccc(Oc2ccc([C@@H](C)N(C)c3ncc4c(N)nc(N)nc4n3)cc2)cc1 | 4.74 | 4 (active) | 4 (active) | 4 (active) | 0.526 (active) | 0.5 (active) | 0.5 (active) |
| c1ccc(C[C@@H]2CN(c3nccc(Oc4ccc(-n5ccnc5)cc4)n3)CCN2)cc1 | 94.4 | 0 (inactive) | 0 (inactive) | 0 (inactive) | 0.1 (inactive) | 0.111 (inactive) | 0.188 (inactive) |
| N#Cc1nc(-c2ccccc2F)oc1NCCc1ccccc1 | 94 | 0 (inactive) | 0 (inactive) | 0 (inactive) | 0.2 (inactive) | 0.111 (inactive) | 0.125 (inactive) |
| O=C(NCc1nnc2n1CCCCC2)c1ccc(-c2ccc(F)cc2)o1 | 97.1 | 1 (inactive) | 0 (inactive) | 0 (inactive) | 0.136 (inactive) | 0.15 (inactive) | 0.182 (inactive) |
| O=C(NCCc1ccccc1)c1cc(-c2cccnc2)cnc1NCC1CC1 | 85.9 | 0 (inactive) | 2 (active) | 0 (inactive) | 0.2 (inactive) | 0.514 (active) | 0.576 (active) |
| CCc1ccccc1-n1c(C)cn2c3c(=O)n(C(C(=O)OC)C(C)C)c(=O)n(C)c3nc12 (configuration not stated) | 108 | 1 (inactive) | 0 (inactive) | 0 (inactive) | 0.15 (inactive) | 0.405 (inactive) | 0.636 (active) |
| c1ccc(Oc2ccc(-c3cc(C4CCOCC4)[nH]n3)cc2)cc1 | 98.4 | 0 (inactive) | 0 (inactive) | 0 (inactive) | 0.182 (inactive) | 0.35 (inactive) | 0.127 (inactive) |
| CCC(Sc1nc2ccccc2o1)C(=O)Nc1nccs1 (configuration not stated) | 7.06 | 2 (active) | 4 (active) | 4 (active) | 0.182 (inactive) | 1 (active) | 1 (active) |
| CC1CCCN(C(=O)C(C)Nc2cc(Cl)ccc2N2CCOCC2)C1 (configuration not stated) | 137 | 0 (inactive) | 0 (inactive) | 0 (inactive) | 0.15 (inactive) | 0.222 (inactive) | 0.375 (inactive) |
| CC(Oc1cccc(Cl)c1)C(=O)Nc1ccc2oc(-c3ccncc3)nc2c1 (configuration not stated) | 109 | 1 (inactive) | 0 (inactive) | 0 (inactive) | 0.318 (inactive) | 0.45 (inactive) | 0.564 (active) |
| COc1ccc(C2CC(c3cccs3)=NN2C(=O)c2ccco2)cc1OC (configuration not stated) | 65.7 | 0 (inactive) | 0 (inactive) | 0 (inactive) | 0.1 (inactive) | 0.135 (inactive) | 0.167 (inactive) |
| CC(=O)N1CCc2cc3nc(C)cc(C)c3cc21 | 112 | 0 (inactive) | 0 (inactive) | 0 (inactive) | 0.2 (inactive) | 0.111 (inactive) | 0.0625 (inactive) |
| CC(C)(C)c1cnc(NC(=O)c2ccccc2O)s1 | 79.9 | 0 (inactive) | 1 (inactive) | 1 (inactive) | 1 (active) | 1 (active) | 1 (active) |
| CCn1ncc2c(NC3CCOCC3)c(CNC(=O)c3ccnn3C)c(C)nc21 | 92.5 | 0 (inactive) | 0 (inactive) | 0 (inactive) | 0.05 (inactive) | 0.0811 (inactive) | 0.0303 (inactive) |
| CNC(=O)C1Cc2c([nH]c3cc(Cl)ccc23)C2(CCN(CCc3ccccc3)CC2)N1 (configuration not stated) | 13.4 | 0 (inactive) | 0 (inactive) | 0 (inactive) | 0.1 (inactive) | 0.514 (active) | 0.394 (inactive) |
| O=C(c1[nH]nc2c1CCCC2)N1CCN(Cc2ccc3c(c2)OCO3)CC1 | 89.6 | 0 (inactive) | 0 (inactive) | 0 (inactive) | 0.0909 (inactive) | 0.25 (inactive) | 0.236 (inactive) |
| COc1ccccc1CNC(=O)c1cc(C2CC2)nc2c1cnn2C(C)C | 38.4 | 0 (inactive) | 0 (inactive) | 0 (inactive) | 0.2 (inactive) | 0.459 (inactive) | 0.667 (active) |
| CCc1ccc(C(NCc2nc(N)nc(N(C)C)n2)C(C)C)cc1 (configuration not stated) | 99.2 | 0 (inactive) | 0 (inactive) | 0 (inactive) | < 0 (inactive) | < 0 (inactive) | 0.111 (inactive) |
| CCCCCCCCCCCCCCCCOP(=O)([O-])OCC[N+](C)(C)C | 127 | 0 (inactive) | 0 (inactive) | 0 (inactive) | 0.05 (inactive) | 0.243 (inactive) | 0.273 (inactive) |
| CO[C@H]1/C=C/O[C@@]2(C)Oc3c(C)c(O)c4c(O)c(/c(=C/NN5CCN(C)CC5)c(O)c4c3C2=O)=N\C(=O)/C(C)=C\C=C/[C@H](C)[C@H](O)[C@@H](C)[C@@H](O)[C@@H](C)[C@H](OC(C)=O)[C@@H]1C | 116 | 0 (inactive) | 0 (inactive) | 0 (inactive) | 0.0455 (inactive) | 0.05 (inactive) | 0.105 (inactive) |
